# Where “and” joins values, the source holds several entries; their conditions need not be identical. Identical values can stand only once.
# Legend:
# [1] = molecular target: Sphingosine kinase 1 (Homo sapiens) (UniProt Q9NYA1); conditions: at 1 µM;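 also: mean SPHK1 inhibition value reported from the GSK PKIS kinase panel screen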
# [2] = molecular target: T1, Sphingosine kinase 2 (Homo sapiens) (UniProt Q9NRA0); conditions: at 0.1 µM
# T1 sequence (whole entry): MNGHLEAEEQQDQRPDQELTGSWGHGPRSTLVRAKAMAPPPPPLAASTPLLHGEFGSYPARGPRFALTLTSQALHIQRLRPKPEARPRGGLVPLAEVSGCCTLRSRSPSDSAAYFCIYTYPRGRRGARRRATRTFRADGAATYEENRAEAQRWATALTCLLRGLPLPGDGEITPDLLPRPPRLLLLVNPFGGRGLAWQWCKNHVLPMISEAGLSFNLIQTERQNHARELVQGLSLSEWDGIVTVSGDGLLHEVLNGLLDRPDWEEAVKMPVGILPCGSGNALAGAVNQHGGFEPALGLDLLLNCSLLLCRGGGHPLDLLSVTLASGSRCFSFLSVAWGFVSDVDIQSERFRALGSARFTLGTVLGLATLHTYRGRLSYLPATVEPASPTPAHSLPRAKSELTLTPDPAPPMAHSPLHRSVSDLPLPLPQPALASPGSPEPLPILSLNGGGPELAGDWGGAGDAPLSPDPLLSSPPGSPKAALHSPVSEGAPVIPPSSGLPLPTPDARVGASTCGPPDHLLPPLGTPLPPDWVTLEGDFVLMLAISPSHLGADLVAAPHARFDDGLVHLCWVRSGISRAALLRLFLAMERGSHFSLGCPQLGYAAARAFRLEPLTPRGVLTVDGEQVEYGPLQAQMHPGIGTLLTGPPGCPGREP
# [3] = molecular target: T1, Sphingosine kinase 2 (Homo sapiens); conditions: at 1 µM
# [4] = molecular target: Casein kinase II subunit alpha (Homo sapiens) (UniProt P68400); conditions: at 0.1 µM
# [5] = molecular target: Casein kinase II subunit alpha (Homo sapiens) (UniProt P68400); conditions: at 1 µM
# [6] = molecular target: T2, Inhibitor of nuclear factor kappa-B kinase subunit alpha (Homo sapiens) (UniProt O15111); conditions: at 0.1 µM
# T2 sequence (whole entry): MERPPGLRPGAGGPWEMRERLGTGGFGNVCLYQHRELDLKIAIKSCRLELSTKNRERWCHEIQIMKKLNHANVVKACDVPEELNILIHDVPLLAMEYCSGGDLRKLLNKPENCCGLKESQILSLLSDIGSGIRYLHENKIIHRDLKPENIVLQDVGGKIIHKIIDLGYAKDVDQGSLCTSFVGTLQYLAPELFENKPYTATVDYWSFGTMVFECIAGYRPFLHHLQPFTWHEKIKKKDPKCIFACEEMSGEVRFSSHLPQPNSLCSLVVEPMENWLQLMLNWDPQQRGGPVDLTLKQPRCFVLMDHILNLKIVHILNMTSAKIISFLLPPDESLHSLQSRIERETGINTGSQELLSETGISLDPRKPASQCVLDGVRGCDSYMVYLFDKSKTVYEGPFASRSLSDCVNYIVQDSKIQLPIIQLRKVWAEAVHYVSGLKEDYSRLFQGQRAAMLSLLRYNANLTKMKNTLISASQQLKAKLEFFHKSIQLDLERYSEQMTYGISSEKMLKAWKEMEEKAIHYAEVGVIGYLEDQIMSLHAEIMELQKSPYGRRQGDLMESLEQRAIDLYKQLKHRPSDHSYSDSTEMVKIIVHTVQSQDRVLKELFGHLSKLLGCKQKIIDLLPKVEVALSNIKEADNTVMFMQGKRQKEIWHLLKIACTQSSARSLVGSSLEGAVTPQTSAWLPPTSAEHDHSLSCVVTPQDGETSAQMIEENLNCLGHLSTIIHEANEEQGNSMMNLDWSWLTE
# [7] = molecular target: T2, Inhibitor of nuclear factor kappa-B kinase subunit alpha (Homo sapiens); conditions: at 1 µM
# [8] = molecular target: T3, Inhibitor of nuclear factor kappa-B kinase subunit beta (Homo sapiens) (UniProt O14920); conditions: at 0.1 µM
# T3 sequence (whole entry): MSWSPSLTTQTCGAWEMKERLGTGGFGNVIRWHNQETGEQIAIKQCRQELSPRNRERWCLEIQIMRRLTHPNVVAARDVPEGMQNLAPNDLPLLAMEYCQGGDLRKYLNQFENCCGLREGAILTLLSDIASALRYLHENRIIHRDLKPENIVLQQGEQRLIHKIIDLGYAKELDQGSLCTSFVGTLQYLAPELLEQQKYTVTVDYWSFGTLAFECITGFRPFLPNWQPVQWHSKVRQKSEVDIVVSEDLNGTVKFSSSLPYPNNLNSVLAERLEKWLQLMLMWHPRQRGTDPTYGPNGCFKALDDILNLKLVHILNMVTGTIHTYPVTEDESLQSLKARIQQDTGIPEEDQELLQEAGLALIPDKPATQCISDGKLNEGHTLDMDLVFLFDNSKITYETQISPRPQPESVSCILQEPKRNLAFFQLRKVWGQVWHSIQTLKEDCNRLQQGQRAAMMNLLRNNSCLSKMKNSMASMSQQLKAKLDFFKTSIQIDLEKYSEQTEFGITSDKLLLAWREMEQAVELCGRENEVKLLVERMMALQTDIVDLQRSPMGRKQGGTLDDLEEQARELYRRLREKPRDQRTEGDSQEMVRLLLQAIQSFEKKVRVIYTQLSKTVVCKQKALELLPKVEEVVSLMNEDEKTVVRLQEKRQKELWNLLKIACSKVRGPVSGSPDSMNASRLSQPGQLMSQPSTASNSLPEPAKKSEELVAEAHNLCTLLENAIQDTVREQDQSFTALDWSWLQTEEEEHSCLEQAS
# [9] = molecular target: T3, Inhibitor of nuclear factor kappa-B kinase subunit beta (Homo sapiens); conditions: at 1 µM
# [10] = molecular target: T4, Inhibitor of nuclear factor kappa-B kinase subunit epsilon (Homo sapiens) (UniProt Q14164); conditions: at 0.1 µM
# T4 sequence (whole entry): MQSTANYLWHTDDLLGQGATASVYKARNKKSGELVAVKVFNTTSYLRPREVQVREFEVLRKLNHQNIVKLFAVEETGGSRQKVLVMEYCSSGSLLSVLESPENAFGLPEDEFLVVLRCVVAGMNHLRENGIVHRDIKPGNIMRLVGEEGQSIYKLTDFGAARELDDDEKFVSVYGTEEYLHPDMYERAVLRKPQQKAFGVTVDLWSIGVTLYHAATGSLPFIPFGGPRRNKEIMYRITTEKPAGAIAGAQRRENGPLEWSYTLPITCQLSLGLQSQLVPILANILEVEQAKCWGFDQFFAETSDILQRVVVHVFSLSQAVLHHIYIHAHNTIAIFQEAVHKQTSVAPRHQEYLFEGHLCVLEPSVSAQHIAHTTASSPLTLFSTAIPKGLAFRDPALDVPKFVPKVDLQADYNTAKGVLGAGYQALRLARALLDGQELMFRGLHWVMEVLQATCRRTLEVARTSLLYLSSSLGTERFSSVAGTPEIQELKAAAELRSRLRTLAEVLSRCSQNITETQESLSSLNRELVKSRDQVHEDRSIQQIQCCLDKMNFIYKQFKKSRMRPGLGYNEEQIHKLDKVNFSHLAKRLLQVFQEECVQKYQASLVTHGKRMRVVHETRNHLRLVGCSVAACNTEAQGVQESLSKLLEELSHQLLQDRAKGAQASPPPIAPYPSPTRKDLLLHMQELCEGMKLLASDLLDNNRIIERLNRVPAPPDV
# [11] = molecular target: T4, Inhibitor of nuclear factor kappa-B kinase subunit epsilon (Homo sapiens); conditions: at 1 µM
# [12] = molecular target: T5, Serine/threonine-protein kinase Nek1 (Homo sapiens) (UniProt Q96PY6); conditions: at 0.1 µM
# T5 sequence (whole entry): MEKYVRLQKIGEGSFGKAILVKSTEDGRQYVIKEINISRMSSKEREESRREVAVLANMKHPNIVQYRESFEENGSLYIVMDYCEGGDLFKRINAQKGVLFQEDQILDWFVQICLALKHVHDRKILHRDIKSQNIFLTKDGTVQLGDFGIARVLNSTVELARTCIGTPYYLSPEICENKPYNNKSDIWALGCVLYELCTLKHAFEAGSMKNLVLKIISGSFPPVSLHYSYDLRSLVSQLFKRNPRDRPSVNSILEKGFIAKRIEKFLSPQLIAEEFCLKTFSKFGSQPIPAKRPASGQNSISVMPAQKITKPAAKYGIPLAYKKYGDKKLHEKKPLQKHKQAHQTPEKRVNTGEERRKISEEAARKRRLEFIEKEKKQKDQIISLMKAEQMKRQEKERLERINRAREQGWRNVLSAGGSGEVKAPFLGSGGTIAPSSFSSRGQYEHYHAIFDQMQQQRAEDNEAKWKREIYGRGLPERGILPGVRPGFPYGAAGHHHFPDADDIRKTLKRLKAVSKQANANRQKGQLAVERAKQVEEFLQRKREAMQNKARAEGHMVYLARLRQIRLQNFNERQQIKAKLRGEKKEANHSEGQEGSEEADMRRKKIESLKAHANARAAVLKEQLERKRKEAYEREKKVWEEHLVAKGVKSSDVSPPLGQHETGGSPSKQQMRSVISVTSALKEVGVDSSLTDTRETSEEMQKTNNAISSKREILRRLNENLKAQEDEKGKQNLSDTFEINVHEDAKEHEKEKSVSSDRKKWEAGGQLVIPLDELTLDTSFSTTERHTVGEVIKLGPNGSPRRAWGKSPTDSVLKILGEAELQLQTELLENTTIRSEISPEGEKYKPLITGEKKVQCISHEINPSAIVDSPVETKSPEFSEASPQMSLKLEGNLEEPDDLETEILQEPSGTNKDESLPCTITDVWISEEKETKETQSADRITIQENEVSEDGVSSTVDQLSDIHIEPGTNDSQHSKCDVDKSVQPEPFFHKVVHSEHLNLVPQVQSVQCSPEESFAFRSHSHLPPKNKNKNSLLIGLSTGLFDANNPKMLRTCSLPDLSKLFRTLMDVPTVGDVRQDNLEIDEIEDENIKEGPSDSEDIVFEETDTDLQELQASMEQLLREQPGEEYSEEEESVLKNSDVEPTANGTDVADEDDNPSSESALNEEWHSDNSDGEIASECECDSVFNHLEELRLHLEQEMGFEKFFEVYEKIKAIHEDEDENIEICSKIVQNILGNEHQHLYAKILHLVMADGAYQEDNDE
# [13] = molecular target: T5, Serine/threonine-protein kinase Nek1 (Homo sapiens); conditions: at 1 µM
# [14] = molecular target: T6, Serine/threonine-protein kinase Nek2 (Homo sapiens) (UniProt P51955); conditions: at 0.1 µM
# T6 sequence (whole entry): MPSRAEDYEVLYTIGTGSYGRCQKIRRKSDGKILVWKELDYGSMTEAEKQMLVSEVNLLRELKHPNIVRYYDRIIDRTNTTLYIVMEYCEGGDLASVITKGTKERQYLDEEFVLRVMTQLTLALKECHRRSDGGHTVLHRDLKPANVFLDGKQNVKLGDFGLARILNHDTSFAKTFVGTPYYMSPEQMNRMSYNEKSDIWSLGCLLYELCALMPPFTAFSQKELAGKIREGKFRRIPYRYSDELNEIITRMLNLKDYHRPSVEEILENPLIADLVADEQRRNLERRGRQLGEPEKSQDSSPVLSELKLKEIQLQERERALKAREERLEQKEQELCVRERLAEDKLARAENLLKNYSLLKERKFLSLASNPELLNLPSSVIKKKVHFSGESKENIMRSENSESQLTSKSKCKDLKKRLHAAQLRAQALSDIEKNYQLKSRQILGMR
# [15] = molecular target: T6, Serine/threonine-protein kinase Nek2 (Homo sapiens); conditions: at 1 µM
# [16] = molecular target: Serine/threonine-protein kinase Nek6 (Homo sapiens) (UniProt Q9HC98); conditions: at 0.1 µM
# [17] = molecular target: Serine/threonine-protein kinase Nek6 (Homo sapiens) (UniProt Q9HC98); conditions: at 1 µM
# [18] = molecular target: Serine/threonine-protein kinase Nek7 (Homo sapiens) (UniProt Q8TDX7); conditions: at 0.1 µM
# [19] = molecular target: Serine/threonine-protein kinase Nek7 (Homo sapiens) (UniProt Q8TDX7); conditions: at 1 µM
# [20] = molecular target: T7, Serine/threonine-protein kinase Nek9 (Homo sapiens) (UniProt Q8TD19); conditions: at 0.1 µM;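 also: reported value is the mean percent inhibition of NEK9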
# T7 sequence (whole entry): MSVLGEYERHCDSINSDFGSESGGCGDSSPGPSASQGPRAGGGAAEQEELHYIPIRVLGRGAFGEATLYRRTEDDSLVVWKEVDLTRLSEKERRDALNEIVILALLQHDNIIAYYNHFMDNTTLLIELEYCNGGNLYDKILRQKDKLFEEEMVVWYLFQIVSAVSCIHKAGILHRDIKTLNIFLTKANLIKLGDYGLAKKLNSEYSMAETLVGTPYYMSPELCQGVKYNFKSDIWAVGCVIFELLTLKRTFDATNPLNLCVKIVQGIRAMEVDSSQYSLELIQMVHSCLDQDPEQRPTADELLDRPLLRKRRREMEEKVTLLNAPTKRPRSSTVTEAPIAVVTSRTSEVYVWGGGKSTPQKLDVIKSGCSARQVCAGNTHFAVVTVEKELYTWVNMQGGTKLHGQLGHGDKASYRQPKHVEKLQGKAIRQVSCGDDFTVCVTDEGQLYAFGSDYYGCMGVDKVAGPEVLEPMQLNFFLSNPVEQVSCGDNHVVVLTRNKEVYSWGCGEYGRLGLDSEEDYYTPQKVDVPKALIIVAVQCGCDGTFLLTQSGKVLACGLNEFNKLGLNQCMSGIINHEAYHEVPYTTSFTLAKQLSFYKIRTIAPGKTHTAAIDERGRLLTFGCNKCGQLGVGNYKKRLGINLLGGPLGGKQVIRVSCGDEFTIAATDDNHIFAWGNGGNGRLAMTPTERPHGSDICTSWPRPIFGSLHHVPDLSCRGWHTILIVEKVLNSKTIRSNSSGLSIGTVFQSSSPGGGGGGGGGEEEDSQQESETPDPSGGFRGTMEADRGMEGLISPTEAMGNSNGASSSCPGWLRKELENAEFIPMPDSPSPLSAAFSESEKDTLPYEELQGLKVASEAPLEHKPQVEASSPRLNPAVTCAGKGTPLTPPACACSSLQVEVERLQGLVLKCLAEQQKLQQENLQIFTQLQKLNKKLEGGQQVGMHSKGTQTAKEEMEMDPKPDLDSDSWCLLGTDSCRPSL
# Casein kinase II subunit alpha (Homo sapiens), sequence (P68400 whole entry, looked up): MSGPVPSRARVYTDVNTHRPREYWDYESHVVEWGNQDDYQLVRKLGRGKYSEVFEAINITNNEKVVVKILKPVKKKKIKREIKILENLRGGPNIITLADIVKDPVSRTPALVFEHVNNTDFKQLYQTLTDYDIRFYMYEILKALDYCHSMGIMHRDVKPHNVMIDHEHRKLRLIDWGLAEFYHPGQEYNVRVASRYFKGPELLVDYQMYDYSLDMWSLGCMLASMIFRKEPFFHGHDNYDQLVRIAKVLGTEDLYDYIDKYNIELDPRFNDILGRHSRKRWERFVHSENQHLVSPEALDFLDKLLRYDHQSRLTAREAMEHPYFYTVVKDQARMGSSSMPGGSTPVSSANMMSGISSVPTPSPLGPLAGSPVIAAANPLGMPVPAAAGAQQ
# Serine/threonine-protein kinase Nek6 (Homo sapiens), sequence (Q9HC98 whole entry): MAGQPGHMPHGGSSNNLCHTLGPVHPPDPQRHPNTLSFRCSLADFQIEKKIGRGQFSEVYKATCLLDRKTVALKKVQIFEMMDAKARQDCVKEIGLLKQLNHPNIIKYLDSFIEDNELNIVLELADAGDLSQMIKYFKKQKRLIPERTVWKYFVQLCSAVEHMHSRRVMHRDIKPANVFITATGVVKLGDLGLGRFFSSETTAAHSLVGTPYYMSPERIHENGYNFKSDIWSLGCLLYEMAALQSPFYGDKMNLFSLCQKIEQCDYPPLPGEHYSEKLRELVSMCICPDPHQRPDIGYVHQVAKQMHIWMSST
# Serine/threonine-protein kinase Nek7 (Homo sapiens), sequence (Q8TDX7 whole entry, looked up): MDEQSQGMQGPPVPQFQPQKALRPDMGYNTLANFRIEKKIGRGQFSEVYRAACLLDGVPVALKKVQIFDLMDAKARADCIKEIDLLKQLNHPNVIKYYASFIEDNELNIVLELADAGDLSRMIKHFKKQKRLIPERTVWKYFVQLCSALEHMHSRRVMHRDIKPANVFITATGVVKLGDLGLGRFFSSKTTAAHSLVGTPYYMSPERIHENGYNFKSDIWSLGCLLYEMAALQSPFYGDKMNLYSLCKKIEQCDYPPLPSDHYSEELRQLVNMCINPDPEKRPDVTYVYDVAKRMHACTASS
# Sphingosine kinase 1 (Homo sapiens), sequence (Q9NYA1 whole entry): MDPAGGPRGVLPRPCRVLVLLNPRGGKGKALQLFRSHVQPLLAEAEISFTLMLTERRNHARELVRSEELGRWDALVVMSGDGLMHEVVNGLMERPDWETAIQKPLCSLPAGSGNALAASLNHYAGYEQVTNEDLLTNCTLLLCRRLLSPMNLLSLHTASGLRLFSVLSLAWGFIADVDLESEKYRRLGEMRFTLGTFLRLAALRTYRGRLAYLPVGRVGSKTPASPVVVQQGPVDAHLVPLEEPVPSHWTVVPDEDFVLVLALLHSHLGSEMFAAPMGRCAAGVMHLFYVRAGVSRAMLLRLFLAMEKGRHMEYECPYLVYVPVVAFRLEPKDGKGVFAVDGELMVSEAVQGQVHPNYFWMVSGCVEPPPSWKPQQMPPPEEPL
SMILES,inhibition [1],inhibition [2],inhibition [3],inhibition [4],inhibition [5],inhibition [6],inhibition [7],inhibition [8],inhibition [9],inhibition [10],inhibition [11],inhibition [12],inhibition [13],inhibition [14],inhibition [15],inhibition [16],inhibition [17],inhibition [18],inhibition [19],inhibition [20]
Cc1ccc(-c2cc3c(NC(=O)C4CC4)ncnc3o2)cc1,-8.41%,-0.23%,-0.24%,2.02%,10.8%,4.84%,1.2%,2.98%,4.2%,4.06%,6.07%,1.85%,3.91%,4.58%,4.89%,3.4%,0.29%,3.17%,3.35%,3.07%
Nc1nccc(-c2c(-c3ccc(F)cc3)ncn2C2CCNCC2)n1,5.1% and -0.03%,0.57% and 0.62%,1.73% and 0.57%,0.26% and 2.91%,18% and 2.93%,5.16% and -0.81%,8.44% and 4.4%,-3.54% and 0.6%,-2.15% and 0.23%,-4.18% and 0.25%,-3.35% and 1.18%,-2.75% and -0.7%,0.36% and 1.29%,-3.4% and 0.5%,-4.07% and 0.05%,-2.7% and -2.19%,-2.93% and 2.63%,-2.09% and 0.15%,-4.78% and 0.13%,0.73% and -1.84%
